Screening data from PubChem BioAssay.
PfHsp40 rescue: restores yeast growth despite PfHsp40 toxicity | growth rescue, % at 12.5 µM | S. cerevisiae expressing PfHsp40, growth rescue, ATP luminescence | AID 504582 | 340,000 compounds, 0.68% hits; in the data active means growth rescue above about 28%, passing the limit was not always enough;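 further: yeast W303a lacking pdr1 and pdr3 grown in galactose medium; growth measured after three days at 30 °C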
RecA splice inh: inhibitors of M. tuberculosis RecA intein splicing | P9WHJ3 | cell-free RecA intein splicing, fluorescence | inhibition, % (concentration not given with the values) | 290,000 compounds, 0.75% hits | AID 2221; in the data active means inhibition above about 30%;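 further: 0% = vehicle wells and 100% = reference inhibitor control wells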
Mtb hypoxia rep: reduces hypoxia-regulated biosensor signal in M. tuberculosis. 300,000 compounds, 0.1% hits. fluorescence inhibition, % (test concentration not listed). M. tuberculosis hypoxia-regulated fluorescent reporter, fluorescence; in the data active means fluorescence inhibition mostly above about 23%, no sharp cut-off; inactive means mostly below about 17%
Mtb bLac sens: beta-lactam sensitization of Mtb H37Rv; M. tuberculosis H37Rv growth with meropenem, percent inhibition; inhibition, % at 25 µM; 330,000 compounds, 0.27% hits; AID 434955; call rule not given here;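 further: growth measured after seven days incubation then overnight dye step; 0% = bacteria only wells and 100% = bacteria with antibiotic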
CCHFV vOTU inh: blocks the CCHF virus ovarian tumor domain protease. CCHFV vOTU protease, Pep-AMC fluorescence. inhibition, % at 11.5 µM. 370,000 compounds, 0.55% hits; in the data active means inhibition above about 30%; further: 0% = vehicle wells with enzyme and 100% = no enzyme wells
* hit, by the source's call; x = no result given. In the library only some 1.7% were active in any assay of this set; here they are far more common.

SMILES	PfHsp40 rescue	RecA splice inh	Mtb hypoxia rep	Mtb bLac sens	CCHFV vOTU inh
CCn1c(-c2cc(-c3ccc(C)cc3)nc3ccccc23)n[nH]c1=S	39*	2	18	38	7
CN(C)CCOc1ccc(-c2c(-c3ccsc3)sc3ccccc23)cc1	91*	x	x	100	5
O=C(NC1CCCCC1c1ccccc1)c1ccccc1 (stereo unspecified)	-1	x	x	x	-15
Cc1ccc(S(=O)(=O)N2C(c3ccc(Cl)cc3)CC=C(C(=O)O)C2c2ccc(F)cc2)cc1 (stereo unspecified)	x	x	11	x	x
COc1ccc(C(=O)NC(=S)NNC(=O)c2ccccc2O)cc1	-2	-2	11	56	-4
O=C(NNC(=O)c1cc2ccccc2cc1O)Nc1ccc(Br)cc1	36*	0	4	3	-18
Cc1cc(C(=O)CCl)c(C)n1CCc1ccc(F)cc1	2	27	18	99	8
COc1ccccc1CN1C(=O)C2Cc3c([nH]c4ccccc34)C(C)(C)N2C1=O (stereo unspecified)	x	x	3	x	x
O=C(NC1CC1)C1=CC(C2CC2)CC(OCc2ccc(CO)cc2)O1 (stereo unspecified)	x	x	15	x	x
C#CCNC(=O)C=Cc1ccc(OC)cc1	x	x	11	x	x
CC(/C=C/c1ccc2c(c1)OCO2)=NNC(=O)COc1ccccc1C	x	x	1	x	x
O=C1c2ccccc2C(O)(c2ccccc2)N1c1ccc([N+](=O)[O-])cc1Cl (stereo unspecified)	205*	x	19	x	5
Cc1cnc(C(=O)OCC(=O)Nc2c(Cl)cc(Cl)cc2Cl)cn1	63*	x	-8	-3	0
CC(=O)O[C@H]1C=C[C@@H](C#Cc2ccc(C(C)(C)C)cc2)O[C@@H]1COC(=O)Nc1ccccc1	x	x	x	x	5
CCC(=O)Nc1sccc1C(=O)OC	0	0	14	-8	x
Nc1ccc(C(=O)Nc2ccc3c(O)cc(S(=O)(=O)O)cc3c2)cc1	1	x	5	x	-2
CCOC1OC(C(=O)N2CCOCC2)=CC(c2ccccc2)C1CCCO (stereo unspecified)	x	x	-1	x	x
CC(C)(C)c1cc(C(=O)CCN2CCOCC2)cc(C(C)(C)C)c1O	10	30*	11	67	9
CCNC(=O)CN(c1ccc(Oc2ccccc2)cc1)S(=O)(=O)c1ccccc1	60*	-1	-3	0	-2
O=C(CN1CC(=O)Nc2ccccc21)Nc1ccc(F)c(F)c1	43*	0	13	-2	-2
CCCCCCCCCCCCCCCCCCNc1ccn(C2OC(COP(=O)(O)OCC3OC(n4cc(F)c(=O)[nH]c4=O)CC3O)C(O)C2O)c(=O)n1 (stereo unspecified)	42*	x	x	x	10
C[C@H]1COC2=C1C(=O)C(=O)c1c2ccc2c1CCCC2(C)C	72*	19	x	99	x
Clc1nc(-c2ccccn2)nc2scc(-c3ccccc3)c12	400*	1	-1	91	9
Cc1ccc(C=NNC(=O)CNC(=O)c2cccs2)cc1	x	x	10	x	x
O=c1c2ccccc2sn1-c1ccc(F)cc1	102*	x	2	99	-9
SMILES	PfHsp40 rescue	RecA splice inh	Mtb hypoxia rep	Mtb bLac sens	CCHFV vOTU inh
Cc1ccc(C(=O)N2CCN(Cc3ccccc3)CC2)o1	0	0	x	0	-5
O=S(=O)(/C=C/c1ccccc1)NC1CCCCCC1	63*	1	8	5	6
O=Cc1cc(OCc2ccccc2)ccc1[B-](F)(F)F	160*	x	x	x	2
O=C(/C=C/c1ccco1)c1ccc(NC(=O)C23CC4CC(CC(C4)C2)C3)cc1	-1	34*	x	100	11
COc1cc(/C=N\NC(=O)c2ccc(Cl)cc2)ccc1Oc1ccc([N+](=O)[O-])cn1	-1	-2	x	-6	2
CCn1c(SCC(=O)NC(=O)NCc2ccco2)nc2sc(C)c(C)c2c1=O	0	-1	38*	-2	0
NC(=O)C1CC2(CC(c3cccc(NC(=O)CC(c4ccccc4)c4ccccc4)c3)=NO2)CN1C(=O)COc1ccc(Cl)cc1 (stereo unspecified)	x	x	-11	x	x
CCCCCCCC(N)C(O)C(=O)N(C)C(CCS(C)=O)C(=O)NC(Cc1ccc(O)cc1)C(=O)NC(Cc1ccc(O)cc1)C(=O)O (stereo unspecified)	x	x	18	x	x
Cn1c(N)c(C(C[N+](=O)[O-])c2c(F)cccc2Cl)c(=O)n(C)c1=O (stereo unspecified)	-1	-2	x	100	1
O=C1NC[C@H](Cc2ccccc2)N(C[C@H]2CCCN2C[C@H](Cc2ccccc2)N2C[C@H](Cc3ccccc3)N(CC3CCCCC3)C(=O)C2=O)C1=O	0	x	x	x	20
Clc1ccc(CO/N=C(\Cn2ccnc2)c2ccc(Cl)cc2Cl)c(Cl)c1	x	32*	x	99	x
